# Calls of active or inactive are those of the source. Calls follow the shape of the dose curve; as a rule, active = well fitted curve in the direction sought with a large enough effect; inconclusive = small, poorly fitted or top-dose-only effect, or another doubt; inactive = no such curve, though single readings can be large or run the other way.
# Biological target: alpha-glucosidase (Oryza sativa, rice) (UniProt Q653V4)
# Assay: Counterscreen for Glucocerebrosidase Inhibitors: qHTS Assay for Rice alpha-Glucosidase at pH 5.0 (AID 997);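 also: 0% = full activity with enzyme and -100% = basal without enzyme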
# Conditions: rice alpha-glucosidase enzyme activity; series mostly up to 76.9 µM; activity change, negative = inhibition: at the top concentration
# Excerpt: NIH Chemical Genomics Center [NCGC]
# NIH Molecular Libraries Screening Centers Network [MLSCN]
# PI Name: Zheng, Wei [NIH]
# Alpha-glucosidase is responsible for hydrolysis of terminal, non-reducing 1,4-linked alpha-D-glucose residues with release of alpha-D-glucose. It is a lysosomal hydrolase that is required for the degradation of a small percentage (1-3%) of cellular glycogen in human. Deficiency of this enzyme results in glycogen-storage disease type II (GSDII), also referred to as Pompe disease, an autosomal recessive disorder. Structurally normal glycogen is accumulated in lysosomes and cytoplasm in affected patients, primarily in muscle tissues. Excessive glycogen storage within lysosomes may interrupt normal functioning of other organelles and leads to cellular injury. In turn, this leads to enlargement and dysfunction of the entire organ involved (eg, cardiomyopathy and muscle weakness).
# It has reported that the improper folding and trafficking of alpha-glucosidase resulted from the genetic mutations may account for a significant number of Prope patients. […] We optimized this alpha-glucosidase assay in 1536-well plate format for identifying the novel small molecule inhibitors with the structures other than the sugar analogs in order to develop the new pharmacological chaperones.
# NCGC Assay Protocol Summary:
# This is a fluorogenic enzyme assay with 4-methylumbelliferyl-alpha-D-pyranoside as the substrate and rice alpha-glucosidase as the enzyme preparation. Upon the hydrolysis of this fluorogenic substrate, the resulting product, 1. 4-methyllumbelliferone, can be excited at 365 nm and emits at 440 nm which can be detected by a standard fluorescence plate reader. Data were normalized to the controls for basal activity (without enzyme) and 100% activity (with enzyme). In the AC50 values were determined from concentration-response data modeled with the standard Hill equation.
# Assay buffer: 50 mM citric acid, 0.005% Tween-20, pH 5.0. (pH 5.0 is an optimal condition for this enzyme assay)
# 1536-well assay protocol for the human alpha-glucosidase:
# (1) Add 2 ul/well of enzyme (4 nM final)
# (2) Add 23 nL compounds in DMSO solution. The final titration was 0.7 nM to 77 uM.
# (3) Add 1 ul of substrate (400 uM final)
# (4) Incubate at room temperature for 20 min.
# (5) Add 2 ul stop solution (1M NaOH and 1M Glycine mixture, pH 10)
# (6) Detect the assay plate in a ViewLux plate reader (PerkinElmer) with Ex=365 nm and Em=440nm.
# Keywords: Alpha-glucosidase, Prope Disease, pharmacological chaperone, chaperone therapy, high throughput screening, alpha-glucosidase inhibitor, MLSMR, MLSCN, NIH Roadmap, qHTS and NCGC
Compound,"activity change, negative = inhibition",outcome
Oc1ccc2c3c1O[C@H]1c4oc5ccccc5c4C[C@]4(O)[C@H](C2)N(CC2CC2)CC[C@@]314,-2.8% (inactive),–
N[C@@H](Cn1cc(I)c(=O)[nH]c1=O)C(=O)O,-3.53% (inactive),–
CN1CCN(c2ccc3ccccc3n2)CC1,-4.13% (inactive),–
C/C(O)=C(/C#N)C(=O)Nc1cc(Br)ccc1Br,-3.13% (inactive),–
COC(=O)N1CCN(C(=O)Cc2ccc(Cl)c(Cl)c2)[C@H](CN2CCCC2)C1,-5.42% (inactive),–
NC[C@H](CP(=O)(O)O)c1ccc(Cl)cc1,-2.5% (inactive),–
COc1ccc2[nH]cc(CCN(C)C)c2c1,-3.25% (inactive),–
CN1[C@@H]2CC[C@H]1CC(O[C@@H](c1ccccc1)c1ccc(Cl)cc1)C2 (stereo not given in full),-8.81% (inactive),–
O=C(Cc1ccc(Cl)c(Cl)c1)N1CCCC[C@H]1CN1CCCC1,-2.82% (inactive),–
N[C@H](CP(=O)(O)O)C(=O)O,1.06% (inactive),–
COc1ccc(CCN)cc1O,-1.12% (inactive),–
O=C1NCN(c2ccccc2)C12CCN(C[C@H]1COc3ccccc3O1)CC2,-3.9% (inactive),–
N[C@H](CCP(=O)(O)O)C(=O)O,-3.97% (inactive),–
CN1C(=O)CCS(=O)(=O)[C@H]1c1ccc(Cl)cc1,0.494% (inactive),–
CC(C)(C)c1o[nH]c(=O)c1C[C@H](N)C(=O)O,-2.21% (inactive),–
COc1ccc(-n2nc(C(F)(F)F)cc2-c2ccc(Cl)cc2)cc1,-2.82% (inactive),–
COc1ccc(CNC(=O)/C=C\c2ccc3[nH]cc(CCN(C)C)c3c2)cc1,-2.97% (inactive),–
C=C(C)[C@H]1CN[C@H](C(=O)O)[C@@H]1CC(=O)O,-6.79% (inactive),–
O=C1CC[C@@]2(O)[C@H]3Cc4ccc(O)c5c4[C@@]2(CCN3CC2CC2)[C@@H]1O5,1.68% (inactive),–
N[C@H](CCCCCP(=O)(O)O)C(=O)O,–,inactive

Compound,"activity change, negative = inhibition",outcome
CCOC(=O)c1ncn2c1[C@H]1CCCN1C(=O)c1cc(OC)ccc1-2,-4.1% (inactive),–
Cc1o[nH]c(=O)c1C[C@H](N)C(=O)O,-0.636% (inactive),–
CN(C(=O)Cc1ccc(Cl)c(Cl)c1)[C@@H](CN1CCCC1)c1cccc(OCC(=O)O)c1,-2.83% (inactive),–
COc1cc(CCN)ccc1O,0.153% (inactive),–
c1ccc2c(c1)OC[C@@H](C1=NCCN1)O2,-2.1% (inactive),–
CNc1ccc2oc(C[C@H]3O[C@]4(CC[C@H]3C)O[C@H]([C@H](C)C(=O)c3ccc[nH]3)[C@H](C)C[C@H]4C)nc2c1C(=O)O,-5.3% (inactive),–
N[C@@]1(C(=O)O)CC[C@H](C(=O)O)C1,-2.16% (inactive),–
C=CCN1CC[C@@]23c4c5ccc(O)c4O[C@H]2/C(=N\N=C2/CC[C@@]4(O)[C@H]6Cc7ccc(O)c8c7[C@@]4(CCN6CC=C)[C@@H]2O8)CC[C@]3(O)[C@@H]1C5,-4.2% (inactive),–
CN1CC[C@@]23CCCC[C@@H]2[C@@H]1Cc1ccc(O)cc13,0.365% (inactive),–
C[C@@H](Cc1ccc(OCC(=O)O)cc1)NC[C@H](O)c1cccc(Cl)c1,0.597% (inactive),–
N[C@H](C(=O)O)c1cc(=O)[nH]o1,-5.56% (inactive),–
CC[C@]1(C2=NCCN2)Cc2ccccc2O1,-1.88% (inactive),–
C[C@H](N)Cc1cnc[nH]1,-0.773% (inactive),–
N#CC(C#N)=Cc1ccc([N+](=O)[O-])c(O)c1,-0.649% (inactive),–
COC(=O)c1cc2c(cn1)[nH]c1ccccc12,0.729% (inactive),–
Oc1ccc2c3c1O[C@H]1c4[nH]c5ccccc5c4C[C@]4(O)[C@H](C2)N(CC2CC2)CC[C@@]314,-5.07% (inactive),–
CP(=O)(O)CCCN,-3.66% (inactive),–
CC(C)[C@@]1(NC(=O)[C@@H]2C[C@H]3c4cccc5[nH]cc(c45)C[C@@H]3N(C)C2)O[C@@]2(O)[C@H]3CCCN3C(=O)[C@H](Cc3ccccc3)N2C1=O,-7.53% (inactive),–
C=CCN1CCC2(C)c3cc(O)ccc3C[C@H]1[C@H]2C,–,inactive
C[C@H](N)Cc1c[nH]c2ccc(O)cc12,-0.511% (inactive),–
